Assay results reported in PubChem BioAssay (NCATS).
“And” between values parts separate entries of the source, which are not always exact repeats. Equal entries are not always repeated. Inconclusive results are not listed. Where a structure was tested more than once in an assay, its records may differ in their call. The source made the active and inactive calls. Calls come from the whole dose curve; as a rule, active = well fitted inhibition curve with a large enough effect; inconclusive = small, poorly fitted or top-dose-only effect; inactive = flat fitted curve, though single readings scatter.

Columns and labels:
SC27B = assay: qHTS profiling for inhibitors of Plasmodium falciparum proliferation (AID 504749); settings: P. falciparum in erythrocytes, SYBR Green DNA, 72 h; series mostly up to 28.7 µM
Outline: (§1)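 Three-day growth assay of blood-stage parasites in erythrocytes (0.3% parasitemia, 2.5% hematocrit) at 37 C, 5% CO2, quantified by SYBR Green DNA staining after overnight detergent lysis.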

TAB109 = assay: as above; settings: P. falciparum in erythrocytes, SYBR Green DNA, 72 h; series mostly up to 28.7 µM
Outline: as §1

TAB113 = assay: as above; settings: P. falciparum in erythrocytes, SYBR Green DNA, 72 h; series mostly up to 28.7 µM
Outline: as §1

TAB165 = assay: as above; settings: P. falciparum in erythrocytes, SYBR Green DNA, 72 h; series mostly up to 28.7 µM
Outline: as §1

W2 = assay: as above; settings: P. falciparum in erythrocytes, SYBR Green DNA, 72 h; series mostly up to 28.7 µM
Outline: as §1

CRL-7250 = normal cell line; assay: Cytotoxic Profiling of Annotated Libraries Using Quantitative High-Throughput Screening (AID 1296008); settings: Five cell lines viability, CellTiter-Glo ATP luminescence, 48-72 h; max response: stronger effect = lower value; for max response: % is set by controls: 0 for no effect and ±100 for the full control effect
Outline: (§2)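 Cytotoxicity was measured as CellTiter-Glo ATP luminescence, read after 10 min at room temperature. Compound treatment of the cells lasted 48 or 72 hr at 37 degrees Celsius in a qHTS format.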

HEK293 = assay: as above; settings: Five cell lines viability, CellTiter-Glo ATP luminescence, 48-72 h; max response: stronger effect = lower value
Outline: as §2

HaCat [1] = assay: as above; settings: Five cell lines viability, CellTiter-Glo ATP luminescence, 48-72 h; max response: stronger effect = lower value
Outline: as §2

KB-3-1 = assay: as above; settings: Five cell lines viability, CellTiter-Glo ATP luminescence, 48-72 h; max response: stronger effect = lower value
Outline: as §2

NIH3T3 [2] = assay: as above; settings: Five cell lines viability, CellTiter-Glo ATP luminescence, 48-72 h; max response: stronger effect = lower value
Outline: as §2

MCC-13 = assay: qHTS assay to identify novel small-molecules to repurpose for Merkel cell carcinoma treatment (AID 1296009); settings: MCC and control cell lines, CellTiter-Glo viability, 72 h; series mostly up to 46 µM
Outline: (§3)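 After compound transfer in DMSO, plates were kept 72 hr at 37 degree celsius. Luminescent ATP signal from CellTiter-Glo served as viability measure, normalized against DMSO and no-cell controls.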

MCC-26 = assay: as above; settings: MCC and control cell lines, CellTiter-Glo viability, 72 h; series mostly up to 46 µM
Outline: as §3

MKL-1 = assay: as above; settings: MCC and control cell lines, CellTiter-Glo viability, 72 h; series mostly up to 46 µM
Outline: as §3

MKL-2 = assay: as above; settings: MCC and control cell lines, CellTiter-Glo viability, 72 h; series mostly up to 46 µM
Outline: as §3

NIH3T3 [3] = assay: as above; settings: MCC and control cell lines, CellTiter-Glo viability, 72 h; at 44.8 µM (top of the series) unless noted
Outline: as §3

UISO = assay: as above; settings: MCC and control cell lines, CellTiter-Glo viability, 72 h; series mostly up to 46 µM
Outline: as §3

WaGa = assay: as above; settings: MCC and control cell lines, CellTiter-Glo viability, 72 h; series mostly up to 46 µM
Outline: as §3

PC49 = assay: qHTS profiling for inhibitors of Plasmodium falciparum proliferation (AID 504749); settings: P. falciparum in erythrocytes, SYBR Green DNA, 72 h; series mostly up to 28.7 µM
Outline: as §1

HACAT [4] = assay: qHTS assay to identify novel small-molecules to repurpose for Merkel cell carcinoma treatment (AID 1296009); settings: MCC and control cell lines, CellTiter-Glo viability, 72 h; at 44.8 µM (top of the series) unless noted
Outline: as §3

HEK293T = assay: as above; settings: MCC and control cell lines, CellTiter-Glo viability, 72 h; at 44.8 µM (top of the series) unless noted
Outline: as §3
Note: nearly all actives have a fitted effect of over 60% in size.
Potency is the fitted concentration of half-maximal effect.

COc1cc2c(Nc3ccc(Br)cc3F)ncnc2cc1OCC1CCN(C)CC1
20.9 µM (active) and inactive: Potency (UISO)
active: Potency (SC27B) 2.82 µM | Potency (TAB109) 2.24 µM | Potency (TAB113) 2.24 µM | Potency (TAB165) 3.55 µM | Potency (W2) 3.38 µM | Potency (CRL-7250) 18.7 µM | Potency (HEK293) 26.4 µM | Potency (HaCat [1]) 7.31 µM | Potency (NIH3T3 [2]) 5.9 µM and 5.17 µM
23.5 µM (active) and inactive: Potency (MCC-13)
inactive: outcome (CRL-7250) | max response (HEK293) -4.93% | max response (HaCat [1]) 0.174% | max response (KB-3-1) -19.6% | outcome (NIH3T3 [2]) | Potency (MCC-26) | Potency (MKL-1) | Potency (MKL-2) | outcome (NIH3T3 [3]) | Potency (WaGa)

S=P(N1CC1)(N1CC1)N1CC1
inactive: Potency (PC49) | Potency (SC27B) | Potency (TAB109) | Potency (TAB113) | Potency (TAB165) | Potency (W2) | max response (CRL-7250) -10.3% | outcome (CRL-7250) | outcome (HaCat [1]) | max response (KB-3-1) 19% and 33.9% and 9.73% | max response (NIH3T3 [2]) -7.91% | outcome (HACAT [4]) inactive [at 92 µM] | Potency (MCC-13) | Potency (MCC-26) | Potency (MKL-1) | Potency (MKL-2) | Potency (UISO) | Potency (WaGa)
active: Potency (HEK293) 22.8 µM

Cn1nnc2c(C(N)=O)ncn2c1=O
inactive: Potency (PC49) | Potency (SC27B) | Potency (TAB109) | Potency (TAB113) | Potency (TAB165) | Potency (W2) | max response (CRL-7250) 3.05% | outcome (CRL-7250) | max response (HEK293) 1.76% and -7.24% | max response (HaCat [1]) 0.848% | outcome (HaCat [1]) | max response (KB-3-1) 3.98% and 7.43% | max response (NIH3T3 [2]) -16.1% | outcome (NIH3T3 [2]) | outcome (HACAT [4]) | Potency (MCC-13) | Potency (MCC-26) | Potency (MKL-1) | Potency (MKL-2) | outcome (NIH3T3 [3]) | Potency (UISO) | Potency (WaGa)

COc1ccccc1OCC(O)COC(N)=O (stereo not drawn)
inactive: max response (CRL-7250) -1.17% | outcome (CRL-7250) | max response (HEK293) 2.15% | outcome (HEK293) | max response (HaCat [1]) -15.7% | outcome (HaCat [1]) | max response (KB-3-1) 5.86% and 1.39% | max response (NIH3T3 [2]) 4.42% and 1.69% | outcome (HACAT [4]) | outcome (HEK293T) | Potency (MCC-13) | Potency (MCC-26) | Potency (MKL-1) | Potency (MKL-2) | Potency (UISO) | Potency (WaGa)

O=C(O)CCn1c2c(c3ccccc31)C[C@H](NS(=O)(=O)c1ccc(F)cc1)CC2
inactive: max response (CRL-7250) -4.51% | outcome (CRL-7250) | max response (HEK293) 3.39% and -17.8% | outcome (HEK293) | max response (HaCat [1]) 4.42% and 4.82% | outcome (HaCat [1]) | max response (KB-3-1) 0.769% and -7.72% | outcome (KB-3-1) | max response (NIH3T3 [2]) -9.59% and 4.36% | outcome (NIH3T3 [2]) | outcome (HACAT [4]) | outcome (HEK293T) | Potency (MCC-13) | Potency (MKL-1) | Potency (MKL-2) | outcome (NIH3T3 [3]) | Potency (UISO) | Potency (WaGa)

CC(C)Cn1cnc2c(N)nc3ccccc3c21
inactive: Potency (PC49) | Potency (SC27B) | Potency (TAB109) | Potency (TAB165) | Potency (W2) | max response (CRL-7250) -12.7% | outcome (CRL-7250) | max response (HEK293) -0.0078% | max response (HaCat [1]) -15.1% and -54.5% | max response (KB-3-1) -6.03% and -18.1% | max response (NIH3T3 [2]) -4.24% and -9.09% | Potency (MCC-13) | Potency (MCC-26) | Potency (MKL-1) | Potency (MKL-2) | Potency (UISO)
inactive and 20.9 µM (active): Potency (WaGa)

CC(C)(Sc1cc(C(C)(C)C)c(O)c(C(C)(C)C)c1)Sc1cc(C(C)(C)C)c(O)c(C(C)(C)C)c1
active: Potency (W2) 4.05 µM
inactive: Potency (PC49) | Potency (SC27B) | Potency (TAB109) | Potency (TAB113) | Potency (TAB165) | max response (CRL-7250) -4.36% | outcome (CRL-7250) | max response (HEK293) 2.23% | outcome (HEK293) | max response (HaCat [1]) 0.994% | outcome (HaCat [1]) | max response (KB-3-1) -10.8% and 4.75% | max response (NIH3T3 [2]) 1.18% | outcome (NIH3T3 [2]) | outcome (HACAT [4]) | outcome (HEK293T) | Potency (MCC-13) | Potency (MKL-1) | Potency (MKL-2) | outcome (NIH3T3 [3]) | Potency (UISO) | Potency (WaGa)

CCCOc1ccc(C(=O)OCCN(CC)CC)cc1N
inactive: max response (CRL-7250) -2.34% and -3.98% | max response (HEK293) -0.795% | outcome (HEK293) | max response (HaCat [1]) -1.58% and 2.22% | max response (KB-3-1) -2.47% and 5.78% | outcome (NIH3T3 [2]) | outcome (HEK293T) | Potency (MCC-13) | Potency (MCC-26) | Potency (MKL-1) | Potency (MKL-2) | outcome (NIH3T3 [3]) | Potency (UISO) | Potency (WaGa)

Cc1cccc(N(C)C(=S)Oc2ccc3ccccc3c2)c1
inactive: Potency (PC49) | Potency (SC27B) | Potency (TAB109) | Potency (TAB113) | Potency (TAB165) | Potency (W2) | max response (CRL-7250) -5.5% | outcome (CRL-7250) | max response (HaCat [1]) 0.266% and 1.06% | max response (KB-3-1) 1.04% | outcome (KB-3-1) | max response (NIH3T3 [2]) -1.35% and 4.99% | Potency (MCC-13) | Potency (MCC-26) | Potency (MKL-1) | Potency (MKL-2) | Potency (UISO) | Potency (WaGa)

CCN[C@H]1C[C@H](C)S(=O)(=O)c2sc(S(N)(=O)=O)cc21
inactive: max response (CRL-7250) -1.48% and 1.03% | max response (HEK293) -5.09% | outcome (HEK293) | max response (HaCat [1]) -6.44% | outcome (HaCat [1]) | max response (KB-3-1) 1.27% and -0.756% | max response (NIH3T3 [2]) 0.236% and 2.34% | outcome (HACAT [4]) | outcome (HEK293T) | Potency (MCC-13) | Potency (MCC-26) | Potency (MKL-1) | Potency (MKL-2) | Potency (UISO) | Potency (WaGa)
